Experimental data as given in the supplement of paper PMC10127200.
Structures can show the parent of a compound that is named as a salt.

Tested on: A549
Experiment: Euclidean distance of Cell Painting phenotypic profile (signed KS, 77 features) to DMSO centroid (dimensionless distance); 5 or 10 uM (library dependent); higher = stronger phenotypic change vs DMSO (phenoactivity)
Conditions: 48 h
How it was run: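 Stained cells were imaged confocally at 20X with 9 fields per well, after 48 h of exposure to library compounds at 10 or 5 uM (set by library; 0.1% DMSO final). The cells were five cancer lines and a healthy fibroblast line. From the images, Harmony extracted 77 features, each expressed as a signed Kolmogorov-Smirnov statistic relative to same-plate vehicle wells. Phenoactivity is measured as Euclidean distance to the median vehicle profile, using plate-position-corrected, correlation-weighted profiles averaged across replicates at the top dose.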

Row | Compound | Euclidean distance
1 | C/C=C(/C)C(=O)O[C@H]1[C@H](OC(C)=O)[C@@]2(CO)C(CC1(C)C)C1=CCC3[C@@]4(C)CCC(O[C@@H]5O[C@H](C(=O)O)[C@@H](O[C@@H]6O[C@H](CO)[C@@H](O)[C@H](O)[C@H]6O)[C@H](O)[C@H]5O[C@@H]5O[C@H](CO)[C@@H](O)[C@H](O)[C@H]5O)[C@](C)(CO)C4CC[C@@]3(C)[C@]1(C)C[C@H]2O.C/C=C(\C)C(=O)O[C@H]1[C@H](OC(C)=O)[C@@]2(CO)C(CC1(C)C)C1=CCC3[C@@]4(C)CCC(O[C@@H]5O[C@H](C(=O)O)[C@@H](O[C@@H]6O[C@H](CO)[C@@H](O)[C@H](O)[C@H]6O)[C@H](O)[C@H]5O[C@@H]5O[C@H](CO)[C@@H](O)[C@H](O)[C@H]5O)[C@](C)(CO)C4CC[C@@]3(C)[C@]1(C)C[C@H]2O (stereo partly specified) [Escin] | 0.784
2 | OC(CNCC(O)C1CCc2cc(F)ccc2O1)C1CCc2cc(F)ccc2O1 (stereo unspecified) [Nebivolol] | 1.67
3 | COc1ccc(C[C@H](NC(=O)[C@H](C)NC(=O)CN2CCOCC2)C(=O)N[C@@H](Cc2ccccc2)C(=O)[C@@]2(C)CO2)cc1 | 4.5
4 | CC(C)N(CCCNC(=O)Nc1ccc(C(C)(C)C)cc1)C[C@H]1O[C@@H](n2ccc3c(N)ncnc32)[C@H](O)[C@@H]1O | 0.769
5 | O=C(Nc1ncc(SCCN2CCCC2)s1)[C@]1(c2ccc(S(=O)(=O)C3CC3)cc2)C[C@H]1C1CCCCC1 | 2.38
6 | CCOC(=O)CC(=O)N1CCSC1COc1ccccc1OC (stereo unspecified) [Moguisteine] | 0.946
7 | COc1cc(N2CCC(N3CCN(C)CC3)CC2)ccc1Nc1ncc(Cl)c(Nc2ccccc2P(C)(C)=O)n1 | 2.29
8 | CC(C)c1cc(C(C)C)c(CC(=O)NS(=O)(=O)Oc2c(C(C)C)cccc2C(C)C)c(C(C)C)c1 [Avasimibe] | 1.79
9 | C#Cc1cccc(Nc2ncnc3cc(OCCOC)c(OCCO)cc23)c1 | 1.49
10 | CC1(C)S[C@@H]2[C@H](NC(=O)C(c3ccccc3)S(=O)(=O)O)C(=O)N2[C@H]1C(=O)O (stereo partly specified) [Sulbenicillin Sodium] | 0.447
11 | COc1cc2/c(=N/c3ccc(Br)cc3F)nc[nH]c2cc1OCC1CCN(C)CC1 [Vandetanib (ZD6474)] | 2.59
12 | Cc1ccc(NC(=O)c2cccc(C(C)(C)C#N)c2)cc1Nc1ccc2ncn(C)c(=O)c2c1 | 2.03
13 | C[C@]12CC[C@@H]3c4ccc(O)cc4C[C@@H](CCCCCCCCC[S+]([O-])CCCC(F)(F)C(F)(F)F)[C@H]3[C@@H]1CC[C@@H]2O (stereo partly specified) [Fulvestrant] | 1.67
14 | CC[C@H](Nc1ncnc2[nH]cnc12)c1nc2cccc(F)c2c(=O)n1-c1ccccc1 [CAL-101 (Idelalisib. GS-1101)] | 0.736
15 | CCN1CCN(Cc2ccc(Nc3ncc(F)c(-c4cc(F)c5nc(C)n(C(C)C)c5c4)n3)nc2)CC1 [Abemaciclib] | 4.37
16 | O=c1c(-n2ccnn2)c[nH]n1-c1cc(N2CCOCC2)ncn1 [Molidustat (BAY 85-3934)] | 0.806
17 | O=c1ccn([C@@H]2O[C@H](CO)[C@@H](O)[C@H]2O)c(=O)[nH]1 [Uridine] | 0.801
18 | CN1CCN(C2=Nc3cc(Cl)ccc3Nc3ccccc32)CC1 [Clozapine] | 1.56
19 | C[C@@H]1COCCN1c1cc(C2([S@](C)(=N)=O)CC2)nc(-c2cc[nH]c3nccc2-3)n1 | 2.73
20 | CCCC(=O)O[C@]1(C(=O)COC(C)=O)CC[C@H]2[C@@H]3C[C@H](F)C4=CC(=O)C=C[C@]4(C)[C@@]3(F)[C@@H](O)C[C@@]21C [Difluprednate] | 2.5
21 | CCCNCC(O)COc1ccccc1C(=O)CCc1ccccc1 (stereo unspecified) [Propafenone HCl] | 1.51
22 | CN1CCN(CC/C=C2/c3ccccc3Sc3ccc(S(=O)(=O)N(C)C)cc32)CC1 [Thiothixene] | 2.33
23 | Cc1cn(-c2cc(NC(=O)c3ccc(C)c(Nc4nccc(-c5cccnc5)n4)c3)cc(C(F)(F)F)c2)cn1 [Nilotinib (AMN-107)] | 3.94
24 | COc1ccc(-c2cc3c(C)nc(N)nc3n([C@H]3CC[C@H](OCCO)CC3)c2=O)cn1 | 3.33
25 | C[C@]1(COc2ccc(N3CCC(Oc4ccc(OC(F)(F)F)cc4)CC3)cc2)Cn2cc([N+](=O)[O-])nc2O1 [Delamanid] | 1.11
26 | Cc1cc2c(cc1CC(=O)c1sccc1S(=O)(=O)Nc1onc(C)c1Cl)OCO2 [Sitaxentan sodium] | 0.821
